Screen size: about 320,000 compounds; about 9,100 (2.8%) were called active. Inconclusive results (about 3%) are left out. Calls follow the shape of the dose curve; as a rule, active = well fitted activation curve with a large enough effect; inconclusive = small, poorly fitted or top-dose-only effect; inactive = no such curve, though single readings can be large or run the other way. What follows is part of a selection rich in actives, with near analogues and random picks from the rest. A call without a number means that no potency is given here.
Experiment: qHTS Assay for Rab9 Promoter Activators; also: nearly all actives have a fitted effect of over 60% in size
Conditions: Huh7 Rab9 promoter-luciferase reporter, luminescence, 24 h; series mostly up to 9.22 µM
How it was run: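 Using Huh7 cells stably transfected with Rab9 promoter–luciferase, compounds were incubated 24 h at 37 °C, 5% CO2; luciferase luminescence was read 10 min after reagent addition.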
Potency is read from the fitted curve at half-maximal effect.

SMILES | Potency
Cc1cc2c(=O)n(C)c(SCC(=O)c3cc4ccccc4o3)nc2s1 | inactive
O=C1C2C3C=CC(C3)C2C(=O)N1c1ccc(-c2nc3ccccc3c(=O)o2)cc1 (configuration not stated) | inactive
CCc1ccc(C(=O)N2CCN(S(=O)(=O)c3sc(C(=O)O)c(C)c3C(=O)O)CC2)cc1 | inactive
O=C(CSc1ccccc1)Nc1cccc(S(=O)(=O)N2CCOCC2)c1 | inactive
CCOC(=O)c1c(C)[nH]c(C(=O)OCC(=O)N2CCCC2=O)c1C | inactive
Cc1ccc(NNC(=O)c2cccs2)cc1Cl | inactive
Cc1cccc(NC(=O)c2ccc3nsnc3c2)c1C | inactive
O=C(OCC(=O)N1CCc2ccccc21)C1CCCN1S(=O)(=O)c1ccc(Cl)cc1 (configuration not stated) | inactive
COC(=O)c1sc(NC(=O)c2csc3c2CCCC3)nc1C | 3980 nM (active)
Cc1occc1C(=O)Nc1nnc(C2CCCCC2)s1 | 2820 nM (active)
CCOC(=O)c1c(C)[nH]c(C(=O)OCC(=O)c2ccc(OC)cc2OC)c1C | inactive
N#C/C(=C(/O)COC(=O)COc1ccc(Cl)cc1)c1nc2ccccc2[nH]1 | inactive
CN(C(=O)Cn1nnc(-c2ccc(F)cc2)n1)C1CCS(=O)(=O)C1 (configuration not stated) | inactive
NC(=O)NC(CC(=O)NNC(=O)c1ccccn1)c1ccc(Cl)cc1 (configuration not stated) | inactive
Cn1c(=O)c(C(=O)Nc2ncccn2)c(O)c2ccccc21 | 3160 nM (active)
COc1ccc(C(=O)Nc2nc(-c3ccc(S(=O)(=O)N4CCOCC4)cc3)cs2)cc1 | inactive
Cc1nnc(SCc2nc3ccccc3nc2C)s1 | inactive
Cc1noc(C)c1C(=O)NCC1COc2ccccc2O1 (configuration not stated) | inactive
Cc1cc(C)nc(Nc2ncn[nH]2)n1 | inactive
Nc1nonc1C(=O)NCCc1ccccc1 | inactive
Cc1ccc(S(=O)(=O)N2CCN(c3ncnc4ccccc34)CC2)cc1 | inactive
O=C(c1ccc(F)cc1)n1c(=S)nc2ccccn21 | 891 nM (active)

SMILES | Potency
CCc1nnc(NC(=O)C2CCN(C(=O)c3ccccc3C)CC2)s1 | inactive
Cc1ccc(OCC(=O)Nc2ccccc2C(=O)NC2CC2)cc1 | inactive
Cc1cccc(OCCC(=O)Nc2ccccc2C(N)=O)c1 | inactive
COc1ccc(CNC(=O)c2ccc3oc(C(C)C)nc3c2)cc1 | 2820 nM (active)
O=C(O)c1ccc(N/N=C/c2cn(-c3ccccc3)nc2-c2cccs2)cc1 | 447 nM (active)
COc1ccccc1N1CCN(CC(=O)Nc2ccnn2C2CCCC2)CC1 | inactive
O=C(Nc1nnc(C2CC2)s1)c1ccccn1 | 447 nM (active)
COc1ccc(-c2n[nH]c(C)c2-c2ccccc2OC)c(O)c1 | inactive
CC1CN(C(=S)SCC(=O)c2ccccc2)CC(C)O1 (configuration not stated) | inactive
Cn1c(-c2ccc(C(F)(F)F)cc2)cc2onc(-c3ccccc3)c2c1=O | 447 nM (active)
CC(C)(C)c1nnc(N/N=C/c2ccc(O)cc2)n(N)c1=O | inactive
COC(=O)c1ccc(NCC(=O)N2CCCCCC2)cc1 | inactive
O=C(Nc1ccccc1)Nc1nc2ccccc2s1 | 1120 nM (active)
CC(C)n1c(COc2ccccc2)nc2ccccc21 | inactive
O=C(Nc1cccc2cccnc12)c1cccc(Cl)c1 | inactive
Cc1cccc(-n2ncc3c(N4CCc5ccccc54)ncnc32)c1 | 2000 nM (active)
CCSc1nnc(NC(=O)c2ccc(C)cc2)s1 | 2240 nM (active)
C/C=C(/C)C(=O)O[C@@H]1c2cc3c(c4c2[C@@]2(CO4)C(=O)C(OC)=C(OC)C=C2C[C@@H](C)[C@H]1C)OCO3 | inactive
Cc1cnc(NC(=O)c2ccccn2)s1 | 282 nM (active)
Cc1ccc(NC(=O)c2csc3c2CCCC3)cc1 | 1410 nM (active)
O=C(CN1CCCCC1)NC(=O)Nc1ccccc1F | inactive
C=CC1(C)CC(=O)C2(O)C(C)(O1)C(OC(C)=O)C(O)C1C(C)(C)CCC(O)C12C (configuration not stated) | inactive

SMILES | Potency
CCc1nc(Nc2ccc(NC(C)=O)cc2)c2oc3ccccc3c2n1 | inactive
CCOC(=O)N1CCN(C(=O)COC(=O)c2cccc(S(C)(=O)=O)c2)CC1 | inactive
CC(=O)c1ccc(N2CCN(C(=O)c3ccc(Cl)c(S(=O)(=O)NC4CC4)c3)CC2)c(F)c1 | inactive
CCn1c(SCC(=O)Nc2nccs2)nnc1-c1ccncc1 | inactive
COc1ccc(S(=O)(=O)N2CCOCC2)cc1C(=O)Nc1nc2ccccc2s1 | inactive
CC(C)C(=O)NCc1cc(-c2ccc(Cl)cc2)no1 | inactive
CC(OC(=O)c1cc2ccccc2o1)C(=O)Nc1ccc(N2CCOCC2)cc1 (configuration not stated) | inactive
CC(Oc1ccc(Br)cc1)C(=O)NC1CCCCCC1 (configuration not stated) | inactive
Cc1nn(Cc2ccccc2)c(C)c1CNC(=O)c1ccc(F)c(S(=O)(=O)N2CCOCC2)c1 | inactive
Cc1cccc(N(C)C(=O)CN2C(=O)COc3ccc(S(=O)(=O)N4CCCCCC4)cc32)c1 | inactive
O=C(NCCN1CCOCC1)c1cccc(S(=O)(=O)Nc2ccc(F)cc2)c1 | inactive
CC(=O)Nc1ccc(NC(=O)COc2ccc(-c3ccccc3)cc2)cc1 | inactive
COC(=O)c1cc2c(N)c(C(=O)c3ccc(Cl)cc3)sc2nc1C(OC)OC | inactive
Cc1ccc(NC(=O)O/N=C/c2cccc([N+](=O)[O-])c2)cc1 | inactive
CC(=O)c1ccc(N2CCN(C(=O)CCc3ccccc3)CC2)cc1 | inactive
N/C(=N\OC(=O)/C=C/c1ccccc1)c1ccc(Br)cc1 | inactive
Cc1cc(NC(=O)CN2C(=O)NC(CCc3ccccc3)C2=O)no1 (configuration not stated) | inactive
CCCCN1C(=O)C(=O)N(CC(=O)Nc2cccc(C(C)=O)c2)C1=O | inactive
COc1cc2ccccc2cc1C(=O)Nc1ccncc1 | inactive
O=S(=O)(NC1CCCCC1)c1ccc(F)c2ccccc12 | inactive
N#Cc1ccccc1NC(=O)c1cccc(COc2ccc(Cl)cc2Cl)c1 | 447 nM (active)
Cc1ccc(SCCC(=O)NC(C(C)C)C(C)C)cc1 | inactive

SMILES | Potency
Cc1cccc(-n2cnc(C(=O)Nc3cccnc3)c2)n1 | 2240 nM (active)
O=C(CCNC(=O)c1ccccc1)Nc1nc2ccccc2s1 | inactive
O=C(CCNS(=O)(=O)c1ccccc1)NCCSc1ccc(Br)cc1 | inactive
O=C(NCCc1ccc(C(F)(F)F)cc1)c1ccc2c(c1)OCO2 | inactive
O=C(Nc1ccc2c(c1)OCO2)c1ccc(N2C(=O)c3ccccc3C2=O)cc1 | inactive
Cc1ccc(-c2noc(C3CCCN(C(=O)c4cccc(Cl)c4)C3)n2)o1 (configuration not stated) | 3550 nM (active)
C(=N\n1cnnc1)/c1cccnc1 | inactive
CN(C(=O)COC(=O)Cn1cnc2c1c(=O)n(C)c(=O)n2C)C1(C#N)CCCCC1 | inactive
O=C(COc1ccccc1O)NC1CCCC1 | inactive
Cc1cccc(NC(=O)CN2CCN(C(=O)C3CCN(C(=O)/C=C/c4ccccc4)CC3)CC2)c1C | inactive
Cc1ccc(NC(=O)Cn2c(C)csc2=O)cc1 | inactive
Cc1ccc(CNC(=O)c2cccc3c2C(=O)c2ccc(N4CCC(C)CC4)cc2S3(=O)=O)cc1 | inactive
C=CCc1c(C)nc2cc(-c3ccccc3)[nH]n2c1=O | 1410 nM (active)
Cc1nc(-c2ccc(NC(=O)c3cccs3)cc2)cs1 | 398 nM (active)
Cc1ccccc1N/N=C/c1ccc(N2CCOCC2)cc1 | 2000 nM (active)
N#Cc1ccc(CN2CCN(CC(=O)Nc3ccccc3C(=O)NC3CC3)CC2)cc1 | inactive
Cc1cc(NC(=O)CCC(=O)N(CC(=O)NCC2CCCO2)c2ccccc2)no1 (configuration not stated) | inactive
COc1ccc(NS(=O)(=O)c2cccc(C(=O)NCCc3ccc(S(N)(=O)=O)cc3)c2)cc1 | inactive
Cc1ccc(Nc2nc(N3CCOCC3)nc(N3CCOCC3)n2)cc1Cl | inactive
O=C(CCNC(=O)c1ccc(Br)cc1)NCC(c1ccco1)N1CCCCC1 (configuration not stated) | inactive
CCN(CC(=O)Nc1ccc(C)c(S(=O)(=O)N(C)C)c1)Cc1ccccc1 | inactive
Cn1nc(-c2ccccc2)c2cc([N+](=O)[O-])ccc21 | inactive

SMILES | Potency
O=C(Nc1ccccc1N1CCN(C(=O)c2ccccc2)CC1)c1ccc2c(c1)OCO2 | inactive
CN(CC(=O)NC(=O)Nc1ccccc1F)Cc1ccccc1 | inactive
COc1ccc(NS(=O)(=O)c2cc(NC(=O)CC(=O)c3ccc([N+](=O)[O-])cc3)ccc2C)cc1 | inactive
S=C(NCc1cccnc1)Nc1ccc(Cl)cc1Cl | inactive
O=C(CSc1nc2ccc([N+](=O)[O-])cc2[nH]1)c1ccc(Cl)cc1 | inactive
Cc1csc(NC(=O)C2CCN(S(=O)(=O)c3ccccc3)CC2)n1 | inactive
COc1ccc(Nc2ncc(F)c(N3CCOCC3)n2)cc1 | 891 nM (active)
CCN(CC)CCn1c2c(c(SCC(=O)Nc3nc4ccccc4s3)nc1=O)CCCC2 | inactive
CCOC(=O)CSc1nnc(-c2ccncc2)o1 | inactive
O=C(CCc1ccccc1)Nc1ncc([N+](=O)[O-])s1 | 2240 nM (active)
O=C(c1ccc(F)cc1)N1CCCC(c2nc(-c3cccs3)no2)C1 (configuration not stated) | inactive
Cc1ccc(C(=O)Nc2ncccc2C)cc1S(=O)(=O)N1CCOCC1 | inactive
O=C(Nc1cccnc1)c1cc(Cl)ccc1Cl | inactive
O=C(COc1ccc(Cl)cc1)Nc1ccc2oc(=O)ccc2c1 | inactive
Cc1nn(Cc2ccccc2)c(C)c1C(=O)NCCCN1CCCC1=O | inactive
O=C(Oc1cccc(NC2=NS(=O)(=O)c3ccccc32)c1)c1ccncc1 | inactive
CC(=O)Nc1cccc(-c2nc3ccccc3s2)c1C | inactive
CN(CCc1ccccc1)c1ccc([N+](=O)[O-])cn1 | inactive
OCCCN1c2ccccc2Nc2nnc(-c3ccccc3)cc21 | 2000 nM (active)

Source: PubChem BioAssay AID485297 (National Center for Advancing Translational Sciences (NCATS), 2010)
